Measured values taken from PubChem BioAssay (NCATS).
Inconclusive results are not listed. A number with no mark means an inactive call. The call rests on the fitted dose curve; in most records, active means well fitted inhibition curve with a large enough effect; inconclusive means small, poorly fitted or top-dose-only effect; inactive means flat fitted curve, though single readings scatter.

The compounds below were run against Calcium and integrin-binding protein 1 (Homo sapiens) (UniProt Q99828) (assay: Primary qHTS for Identification of Calcium Integrin Binding Protein 1 (CIB1) Competitor (AID 1508620;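 further: GST tagged CIB1 binding a fluorescein labelled alphaIIb integrin peptide tracer; top concentration of the series differs between compounds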)). Details: CIB1-GST / FITC-alphaIIb peptide fluorescence polarization; series mostly up to 57.7 µM; activity change, negative = inhibition: at the top concentration.
Method in brief: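 Fluorescence polarization competition: CIB1-GST (1 uM final) preincubated with compound 15 min at room temperature, then FITC-labeled alphaIIb peptide (100 nM final) added for another 15 min. Polarization read at Ex 480/Em 540.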
On the % scale 0 is the no-effect control and ±100 the full control effect.

Chain of Calcium and integrin-binding protein 1 (Homo sapiens) (Q99828 whole entry, looked up): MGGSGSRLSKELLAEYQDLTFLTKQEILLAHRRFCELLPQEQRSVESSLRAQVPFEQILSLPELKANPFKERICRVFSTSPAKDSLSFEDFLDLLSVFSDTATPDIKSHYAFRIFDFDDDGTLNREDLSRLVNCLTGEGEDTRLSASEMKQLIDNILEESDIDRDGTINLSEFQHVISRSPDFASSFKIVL

| Compound | activity change, negative = inhibition |
| --- | --- |
| CC(=O)c1c(C)cc(O[C@@H]2O[C@H](CO)[C@@H](O)[C@H](O)[C@H]2O)cc1O | -1.91% |
| COc1cccc(-n2nc(C(=O)O)cc2-c2ccc(C3CCCCC3)c(Cl)c2)c1 | -3.91% [at 114 µM] |
| C=C1CCC2[C@@](C)(C=O)CCC[C@]2(C)[C@H]1CC/C(C)=C/CO (stereo not given in full) | -6.52% [at 114 µM] |
| C=C1C(=O)OC2CC(C)=C(C(C)CCCO[C@@H]3O[C@H](CO)[C@@H](O)[C@H](O)[C@H]3O)C(O)C12 (stereo not given in full) | -0.596% |
| CC1CCC2(C)C(CC(O)C(O)C23CO3)C1(C)CCC1=CC(=O)OC1O (stereo not given) | -8.93% |
| C#C[C@]1(O)CC[C@H]2[C@@H]3CCC4=C/C(=N/O)CC[C@@H]4[C@H]3CC[C@@]21CC | 0.949% [at 114 µM] |
| CC1(C)CCCC2(C)C3=C(C(=O)OC3O)C(O)CC12 (stereo not given) | 1.86% [at 114 µM] |
| O=C1[C@H](O[C@@H]2O[C@H](CO)[C@@H](O)[C@H](O)[C@H]2O)Oc2ccccc2N1O | 0.884% |
| C=C1C[C@@]23CC[C@@H]4[C@](C)(C(=O)O)CCC[C@@]4(C)C2=CC[C@H]1C3 | -4.02% [at 114 µM] |
| CC(c1c[nH]c2ccccc12)C(O)C(=O)O (stereo not given) | 1.62% [at 114 µM] |
| CC(=O)OC1C(O)C(C)=C(CCC(C)CC(=O)O)C2(C)CCCC(C)(C)C12 (stereo not given) | -3.43% |
| COc1cc(COC2OC(CO)C(O)C(O)C2O)cc(OC)c1O (stereo not given) | 0.42% |
| C=C1CCC2C(C)(C(=O)O)CC(O)CC2(C)C1CC/C(C)=C/C(=O)O (stereo not given) | 1.49% |
| CC(C)=CCC/C(C)=C/CC/C(C)=C/CC[C@]1(C)CCc2cc(O)cc(C)c2O1 | 3.21% |
| C=C1CCC2C(OC(=O)C2(O)COC(C)=O)C2C(=C)C(O)CC12 (stereo not given) | -14.8% |
